Measured values: PubChem BioAssay (NCATS)
The list shows a part of the results. Where a call stands in place of a potency, no number is given. Results filed as inconclusive are left out. Activity calls are given as the source filed them. Calls follow the shape of the dose curve; as a rule, active = well fitted inhibition curve with a large enough effect; inconclusive = small, poorly fitted or top-dose-only effect; inactive = no such curve, though single readings can be large or run the other way.

Target: RecQ-like DNA helicase BLM (Homo sapiens) (UniProt P54132)
Assay: qHTS for Inhibitors of WRN Helicase: BLM Helicase Counterscreen for WRN Inhibitors (AID 720503); also: nearly all actives have a fitted effect of over 60% in size
Conditions: Recombinant BLM helicase DNA unwinding, red fluorescence; series mostly up to 57.1 µM
Procedure, shortened: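 BLM (1 nM) was preincubated with compounds for 15 min at room temperature in Tris-HCl pH 8.0, 50 mM NaCl, 2 mM MgCl2 buffer. Unwinding started with 100 nM DNA and 2 mM ATP (final); red fluorescence was read twice, 15 min apart.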

RecQ-like DNA helicase BLM (Homo sapiens), sequence (P54132 whole entry, looked up): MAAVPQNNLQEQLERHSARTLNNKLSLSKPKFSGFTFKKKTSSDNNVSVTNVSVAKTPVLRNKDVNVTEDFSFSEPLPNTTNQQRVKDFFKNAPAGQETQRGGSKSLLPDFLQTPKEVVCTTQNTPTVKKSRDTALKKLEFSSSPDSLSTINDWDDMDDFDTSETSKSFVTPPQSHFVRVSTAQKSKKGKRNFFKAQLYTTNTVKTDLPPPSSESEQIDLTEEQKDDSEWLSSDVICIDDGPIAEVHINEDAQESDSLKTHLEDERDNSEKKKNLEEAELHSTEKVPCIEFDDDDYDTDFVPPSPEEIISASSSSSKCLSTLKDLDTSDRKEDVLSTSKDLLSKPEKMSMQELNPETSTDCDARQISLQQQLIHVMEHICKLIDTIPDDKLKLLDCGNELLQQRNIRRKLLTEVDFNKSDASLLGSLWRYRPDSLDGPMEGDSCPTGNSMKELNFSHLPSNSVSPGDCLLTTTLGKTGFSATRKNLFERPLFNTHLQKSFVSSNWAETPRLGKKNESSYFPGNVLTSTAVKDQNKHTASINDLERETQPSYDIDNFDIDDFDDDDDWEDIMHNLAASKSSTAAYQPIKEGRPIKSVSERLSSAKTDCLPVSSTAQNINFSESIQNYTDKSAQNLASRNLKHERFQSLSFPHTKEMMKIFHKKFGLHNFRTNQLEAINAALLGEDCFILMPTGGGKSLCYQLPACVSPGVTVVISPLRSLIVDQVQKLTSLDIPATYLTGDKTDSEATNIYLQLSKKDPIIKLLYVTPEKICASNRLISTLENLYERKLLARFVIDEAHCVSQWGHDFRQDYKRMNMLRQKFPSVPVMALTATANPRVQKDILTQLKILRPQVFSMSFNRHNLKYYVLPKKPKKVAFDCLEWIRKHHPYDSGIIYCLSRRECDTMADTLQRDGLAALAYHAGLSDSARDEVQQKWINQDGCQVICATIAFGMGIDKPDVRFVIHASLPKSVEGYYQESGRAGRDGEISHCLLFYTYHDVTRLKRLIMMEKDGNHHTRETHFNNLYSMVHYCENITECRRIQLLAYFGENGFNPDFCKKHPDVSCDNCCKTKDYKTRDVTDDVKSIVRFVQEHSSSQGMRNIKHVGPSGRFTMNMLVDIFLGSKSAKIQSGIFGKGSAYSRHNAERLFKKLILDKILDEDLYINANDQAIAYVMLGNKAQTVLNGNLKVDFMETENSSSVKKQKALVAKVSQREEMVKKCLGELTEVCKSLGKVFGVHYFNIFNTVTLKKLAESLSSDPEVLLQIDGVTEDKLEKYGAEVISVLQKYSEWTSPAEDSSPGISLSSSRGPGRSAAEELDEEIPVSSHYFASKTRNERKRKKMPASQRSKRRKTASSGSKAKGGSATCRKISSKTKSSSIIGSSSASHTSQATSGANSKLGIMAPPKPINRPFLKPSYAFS

| Compound | Potency |
| --- | --- |
| COC(=O)/C=C\C(=O)Nc1cccc([N+](=O)[O-])c1 | inactive |
| O=C(Nc1ccccc1)c1nnsc1S(=O)(=O)c1ccc(Cl)cc1 | inactive |
| O=c1[nH]c2ccccc2n2c(-c3ccccc3)nnc12 | inactive |
| CC(=O)N(C1=C(Cl)C(=O)c2ccccc2C1=O)c1ccc(C(=O)O)cc1 | inactive |
